From PubChem BioAssay AID1345085 (National Center for Advancing Translational Sciences (NCATS), 2018)
Inconclusive results are not listed. A number with no mark means an inactive call. The source made the active and inactive calls. Calls follow the shape of the dose curve; as a rule, active = well fitted cell-killing curve with a large enough effect; inconclusive = small, poorly fitted or top-dose-only effect, or effect the other way; inactive = no such curve, though single readings can be large or run the other way.

System: CASKI
Assay: Confirmatory qHTS for gynecologic anti-cancer compounds from libraries of approved drugs and bioactive compounds; also: nearly all actives have a fitted effect of over 55% in size
Settings: gynecologic cancer cell panel viability, ATPlite luminescence, 48 h; series mostly up to 57.6 µM; activity change, negative = viability loss: at the top concentration
Summary of the method: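 Viability is measured as ATP-dependent luciferase light using ATPlite, read 15 min after reagent addition at room temperature. Compounds, in DMSO, span 57.5 uM down to 0.977 nM over 11 threefold steps for 48 h.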
% is scaled to controls: 0 for no effect and ±100 for the full control effect; potency is read from the fitted curve at half-maximal effect.

| Compound | activity change, negative = viability loss [%] | Potency |
| --- | --- | --- |
| CCC(=O)O[C@H]1CC[C@H]2[C@@H]3CCC4=CC(=O)CC[C@]4(C)[C@H]3CC[C@]12C | -19.4 |  |
| C=C(C)[C@H]1Cc2c(ccc3c2O[C@@H]2COc4cc(OC)c(OC)cc4[C@@H]2C3=O)O1 |  | 0.109 µM (active) |
| CCOc1ccccc1-n1c(C(C)N2CCN(C(=O)COc3ccc(Cl)cc3)CC2)nc2ccccc2c1=O (centres undefined) | -12.3 |  |
| C/C=C(/C)C(=O)O[C@H]1C(C)=C2[C@H]([C@@H]1OC(=O)CCCCCCC)[C@@](C)(OC(C)=O)C[C@H](OC(=O)CCC)[C@@]1(O)[C@H]2OC(=O)[C@@]1(C)O |  | 34.3 µM (active) |
| C[C@H]1CCC/C=C/C2C[C@H](O)C[C@H]2[C@H](O)/C=C/C(=O)O1 (some centres undefined) |  | 0.611 µM (active) |
| C[C@]12CC[C@H]3[C@@H](CCC4=CC(=O)CC[C@@H]43)[C@@H]1CC[C@@H]2OC(=O)CCc1ccccc1 | -1.32 |  |
| O=C(O)Cc1ccccc1 | -0.845 |  |
| CCN1CCN(C(=O)Cc2ccc(Nc3ncc(F)c(Nc4ccc(C(=O)Nc5ccccc5Cl)cc4)n3)cc2)CC1 | 4.94 |  |
| Cc1sc2c(c1C)C(c1ccc(Cl)cc1)=NC(CC(=O)OC(C)(C)C)c1nnc(C)n1-2 (centres undefined) |  | 7.69 µM (active) |
